Source: PubChem
This is a sample that favours compounds with a hit; in the whole collection about 1.8% have one here.
ABCB6 inh 2: blocks the human ABCB6 transporter | Q9NP58 | K562-ABCB6 porphyrin accumulation, flow cytometry, 1 h; hits give low values | fluorescence ratio to DMSO, % at 10 µM | 360,000 tested, 0.19% active;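 active = fluorescence ratio to DMSO below 75%, the collection mean minus 3 SD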;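 also: signal is porphyrin accumulated inside mitochondria; 100% equals median channel fluorescence of DMSO control wells; lower ratio means ABCB6 inhibition with less porphyrin fluorescence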
Target sequence (Q9NP58 whole entry, looked up): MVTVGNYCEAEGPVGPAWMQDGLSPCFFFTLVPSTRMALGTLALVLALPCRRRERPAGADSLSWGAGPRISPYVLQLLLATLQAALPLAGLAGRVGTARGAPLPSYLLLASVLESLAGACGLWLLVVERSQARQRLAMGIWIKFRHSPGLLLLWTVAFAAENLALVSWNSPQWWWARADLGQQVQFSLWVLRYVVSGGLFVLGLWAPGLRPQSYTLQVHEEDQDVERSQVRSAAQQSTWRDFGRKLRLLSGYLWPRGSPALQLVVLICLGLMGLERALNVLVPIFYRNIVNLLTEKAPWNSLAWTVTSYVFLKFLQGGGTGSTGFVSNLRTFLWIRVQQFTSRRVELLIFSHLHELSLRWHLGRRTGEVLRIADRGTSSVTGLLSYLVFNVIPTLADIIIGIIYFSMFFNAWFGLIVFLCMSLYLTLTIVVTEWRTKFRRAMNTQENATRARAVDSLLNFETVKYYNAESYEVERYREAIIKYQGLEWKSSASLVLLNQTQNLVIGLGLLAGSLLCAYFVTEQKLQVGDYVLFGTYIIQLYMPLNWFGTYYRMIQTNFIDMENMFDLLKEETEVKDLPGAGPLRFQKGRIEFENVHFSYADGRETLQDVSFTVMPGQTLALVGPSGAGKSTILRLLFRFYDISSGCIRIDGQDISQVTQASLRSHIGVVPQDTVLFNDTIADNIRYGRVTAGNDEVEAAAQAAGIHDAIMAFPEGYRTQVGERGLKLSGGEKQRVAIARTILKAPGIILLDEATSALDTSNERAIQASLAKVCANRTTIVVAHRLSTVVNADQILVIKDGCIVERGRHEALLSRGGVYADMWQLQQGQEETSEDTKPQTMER
iPSC survival up: enhancers of human iPSC single-cell survival; hiPSC single-cell survival, ATPlite luminescence; 100% = ROCK inhibitor wells, 0% = DMSO; AID 602274; survival enhancement, % at 20 µM; 360,000 tested, 0.044% active; in the data active = survival enhancement above about 18%;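 also: cells exposed to compounds for 16 hours before the ATP read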
ARNT-TACC3 inh: disruptors of human ARNT/TACC3 interaction. AlphaScreen His-ARNT PAS-B/GST-TACC3 binding, luminescence; TACC3 fragment carries E629A point mutation. Q9Y6A5. inhibition, % at 9.99 µM. AID 623870. 390,000 tested, 0.66% active;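 active = mean inhibition of replicates at least 50% and at least half of replicates each reaching 50%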;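 also: 0% = complete ARNT plus TACC3 wells and 100% = ARNT alone without TACC3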
INS-1E GSIS act: GLuc luminescence reporter in INS-1E cells, primary screen for activators of glucose-dependent secretion of insulin | INS-1E GLuc reporter insulin secretion, 2-3 h | 370,000 tested, 0.61% active | activation, % at 16.6 µM;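 active = lowest replicate activation of at least 40%, so every replicate reaches that level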;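 also: 0% = median of neutral control wells and 100% = median of IBMX positive control wells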
CendR NRP1 mod: alters CendR peptide binding to human NRP-1. O14786. FAM-RPARPAR peptide binding to NRP-1, fluorescence polarization. inhibition, % at 25 µM. 360,000 tested, 0.85% active;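 active = inhibition or corrected inhibition above about 18%, plus a signal ratio from 0.5 to 1.5, limit read from the data, passing the limit was not always enough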
ABCB6 blocker 1: inhibitors of human ABC transporter ABCB6. 700 tested, under 10 active. ratio response (% of DMSO), % at 10 µM. AID 602430. K562-ABCB6 porphyrin accumulation, flow cytometry, 1 h; hits give low values. shares compounds with ABCB6 inh 2;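 active = repeat-averaged ratio response below 75% of DMSO, the collection mean minus 3 SD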;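 also: median porphyrin fluorescence at 575 nm with 488 nm excitation from mitochondria; lower ratio means less porphyrin signal so ABCB6 inhibition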
* hit, by the source's call; . = not tested or not shown.

SMILES	ABCB6 inh 2	iPSC survival up	ARNT-TACC3 inh	INS-1E GSIS act	CendR NRP1 mod	ABCB6 blocker 1
Cc1cc(NC(=O)c2cc(C)on2)n(-c2ccccc2)n1	72.0*	-2.3	-2.5	20.4	-4.5	103.0
CO[C@H]1CN(C)C(=O)c2ccc(NC(=O)c3cc(C)on3)cc2OC[C@@H](C)N(C(=O)C2CC2)C[C@@H]1C	.	.	-11.4	5.6	.	.
CC(Oc1ccc(Cl)cc1Cl)c1ccnc2nc(N3CCOCC3)nn12 (stereo not given)	74.0*	0.2	-6.0	-35.1	3.3	99.0
OCCNc1c2ccccc2nc2c(F)c(F)c(F)c(F)c12	71.0*	0.0	-5.0	9.9	-15.1	109.0
Cc1coc2c1c(C)cc1oc(=O)c(Cc3ccccc3)c(C)c12	66.0*	-1.0	-26.4	13.6	2.7	100.0
COc1cccc(NC(=O)COC(=O)CCCC2=NS(=O)(=O)c3ccccc3N2)c1	14.0*	0.0	-2.8	6.1	-1.4	102.0
COC(=O)Cc1ccc(NC(=S)NN2CCOCC2)cc1	103.0	-1.0	-2.4	10.6	2.9	.
COc1ccc2nc(SCC(=O)Nc3c(C)cccc3C)[nH]c2c1	74.0*	-0.2	.	-3.2	2.4	98.0
O=C(O)C1C2C=CC(C2)C1C(=O)Nc1cccc(F)c1 (stereo not given)	58.0*	1.3	2.1	.	-7.7	101.0
COc1cccc(NC(=O)N(Cc2ccco2)C(C)c2cccs2)c1 (stereo not given)	73.0*	0.6	-1.4	.	5.7	106.0
Cc1noc(C)c1S(=O)(=O)N(C)C[C@@H]1OCCCC[C@@H](C)Oc2ccc(NC(=O)Nc3ccc(F)cc3)cc2C(=O)N([C@@H](C)CO)C[C@@H]1C	.	.	.	-10.7	.	.
Cn1c(CSc2ccccc2)c(C#N)c2ccccc21	67.0*	18.5	-4.4	-15.5	-1.9	99.0
CNC[C@H]1OCc2ccccc2-c2c(n(C)c3ccccc23)C(=O)N([C@@H](C)CO)C[C@H]1C	.	.	.	6.9	.	.
CC(=O)Nc1ccc(NC(=O)CSC2=NS(=O)(=O)c3cc(Cl)ccc3N2)cc1	56.0*	0.2	-2.3	10.3	8.5	100.0
COc1cccc(CN2CCNC(=O)C2CC(=O)NCc2cn3ccccc3n2)c1OC (stereo not given)	73.0*	-0.1	8.2	-2.2	5.3	97.0
C[C@@H]1CN([C@H](C)CO)C(=O)c2cc(C#C[C@@H](C)O)cnc2O[C@@H]1CN(C)C(=O)c1ccccc1	.	.	-1.3	15.9	.	.
Cc1ccsc1CNC(=O)C1(C)CCN1C(C)C (stereo not given)	71.0*	-1.8	.	7.0	7.3	100.0
COc1ccc([C@H]2CC(=O)C=C(c3cc(Cl)ccc3C)C2)cc1	101.0	5.9	-7.5	11.1	2.0	.
O=C(NC1CCCCC1)N1CCC(c2nc(-c3ccc(S(=O)(=O)N4CCCC4)cc3)no2)CC1	70.0*	-1.5	-5.1	48.0	-6.3	103.0
Clc1cc2cccnc2c2ncccc12	97.0	-0.1	106.3*	.	-14.8	.
Oc1ccccc1-c1nc(NCc2cccnc2)c2ccccc2n1	92.0	0.5	-0.3	-0.4	-5.7	.
CC(=O)N1[C@H](CO)[C@H](c2ccc(C3=CCCCC3)cc2)[C@@H]1CNC(=O)CC1CC1	.	.	.	-22.3	.	.
Cc1cc(Br)cn2c(Cc3ccsc3)c(C3CCCCC3)nc12	104.0	-1.5	.	.	35.1*	.
CCCNC(=O)N1C[C@@H](O)COC[C@H]2O[C@@H](CC(=O)NCc3ccncn3)CC[C@@H]21	.	.	5.1	16.6	.	.
CCOC(=O)CSc1nnc(NC(=O)c2cc([N+](=O)[O-])cc([N+](=O)[O-])c2)s1	74.0*	0.4	-6.3	-23.9	5.2	97.0
CC(C)NC(=O)c1cc(C2CCCCN2C(=O)c2ccc(C(C)C)cc2)on1 (stereo not given)	96.0	4.7	.	-32.6	6.6	.
COc1ccc(S(=O)(=O)N(C)C[C@@H]2Oc3ccc(NS(=O)(=O)c4ccccc4)cc3C(=O)N([C@H](C)CO)C[C@@H]2C)cc1	.	.	11.6	2.3	.	.
CC(=O)Nc1ccc(S(=O)(=O)NCC(=O)OCC(=O)N2CCc3ccccc32)cc1	89.0	-0.4	-16.5	.	0.3	.
CCOC(=O)c1c(NC(=O)COc2ccccc2OCC)sc2c1CC(C)(C)NC2(C)C	98.0	-0.5	-9.4	.	9.2	.
Cc1ccc(S(=O)(=O)N(C)C[C@H]2Oc3ccc(NS(=O)(=O)c4cccs4)cc3CC(=O)N([C@@H](C)CO)C[C@@H]2C)cc1	.	.	-6.8	10.6	.	.
